MITF act: increases MITF-driven TRPM1 promoter luciferase signal; activation, % at 12.5 µM; AID 588334; SK-MEL-5 TRPM1-promoter luciferase, 24 h; % of positive control, neutral wells = 0; 0.75% of 300,000 active;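 active = mean activation of at least 80% with every replicate also reaching 80%; inconclusive = mean reaches 80% but some replicate falls short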;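 also: 0% = neutral control wells and 100% = parthenolide positive control wells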
LMP1 NFkB inh: Epstein-Barr LMP1 NF-kappaB reporter inhibition | inhibition, % at 12.5 µM | 0.69% of 350,000 active | AID 504558 | LMP1-induced NF-kappaB luciferase reporter cells, luminescence; in the data active = inhibition above about 41%; inconclusive = no clear call, values can overlap the other calls;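 also: 0% = neutral control wells and 100% = reference inhibitor control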
C2C12 statin: protects C2C12 myotubes from simvastatin toxicity. ATP luminescence, 48 h; scaled: DMSO 0, geranylgeraniol control 100. 0.78% of 330,000 active. rescue of ATP level, % at 7.49 µM;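 active = mean ATP rescue above about 67%, or every replicate alone reaching that limit, limit read from the data, passing the limit was not always enough; inconclusive = no clear call, values can overlap the other calls; inactive = mean under the limit and some replicate under it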;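 also: myotubes were challenged with 10 µM simvastatin during compound exposure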
Wnt act: Wnt/beta-catenin pathway activation; Wnt/beta-catenin reporter cell assay, activator, plate reader; activation, % at 9.35 µM; 1.2% of 300,000 active; AID 743398; in the data active = activation above about 30%, passing the limit was not always enough; inconclusive = no clear call, values can overlap the other calls;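 also: 0% = neutral control wells and 100% = positive control wells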
esBAF inh: SWI/SNF esBAF complex inhibition | mouse ES cells, Bmi1-luciferase knock-in reporter, 24 h; 100% = twice the neutral-well signal | reporter increase, % at 12.5 µM | 2% of 350,000 active; in the data active = activation above about 40%; inconclusive = no clear call, values can overlap the other calls;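 also: 0% = median of the plate's neutral control wells and 100% = double that signal; a rise in the Bmi1 reporter signal indicates esBAF inhibition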
MITF TRPM1 inh: reduces MITF-dependent TRPM1 promoter luciferase signal; SK-MEL-5 TRPM1 promoter luciferase, 24 h; inhibition, % at 12.5 µM; 0.83% of 330,000 active;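 active = mean inhibition across replicates of 60% or more, whatever share of single replicates reaches that level; inconclusive = some that reach 60%, reason not given; inactive = mean inhibition across replicates below 60%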
* = called active by the depositor; ? = inconclusive; · = no result shown; ! = a repeat was not active. Most compounds without a hit are left out; they make up all but 4% or so of the library.

SMILES	MITF act	LMP1 NFkB inh	C2C12 statin	Wnt act	esBAF inh	MITF TRPM1 inh
COC(=O)CCC(=O)COc1ccc(OC)cc1C#N	114*	-11	4	·	-9	-99
O=C(N/N=C/c1ccccn1)c1cc([N+](=O)[O-])cc([N+](=O)[O-])c1	-65	5	-1	4	7	67*
O=C(Nc1cnc2ccccn2c1=O)c1ccc(Cl)cc1	86*	-18	24	·	43*	-83
Cc1csc(NC(=O)Cc2c[nH]c3ccccc23)n1	93*	-41	4	·	61*	-91
COC(=O)N/N=C/c1ccc(-c2ccc(C)c(Cl)c2)o1	34	-11	·	3	·	-31
NC(N)=NC(=S)Nc1ccc(Cl)cc1	26	-4	9	7	47*	-23
Cc1cc(/C=N/NC(N)=S)c(C)n1-c1ccc(Cl)c(Cl)c1	-29	30	·	4	·	29
CN(C(=O)c1cc(-c2ccc3c(c2)OCO3)on1)c1ccccc1	101*	-49	5	14	68*	-96
CCCC(CCC)C(=O)O	7	58*!	7	0	3	-11
C[C@H](CO)N1C[C@H](C)[C@H](CN(C)C(=O)Nc2ccc(C(F)(F)F)cc2)Oc2ccc(NC(=O)C3CC3)cc2CC1=O	·	·	18	·	-4	·
C[C@@H]1CN([C@@H](C)CO)C(=O)c2cccc(NC(=O)c3ccc(-c4nccs4)cc3)c2O[C@@H]1CN(C)Cc1ccc(C(F)(F)F)cc1	·	·	74*	·	3	·
COc1ccc(-n2nc3c(N4CCC(C(=O)NCCc5ccccc5C)CC4)nnc(C)c3c2C)cc1	-89	1	-3	·	-18	89*
N#Cc1c(Nc2ccccc2)[n+]([O-])c2ccc(Cl)cc2[n+]1[O-]	-71	13	·	7	·	72*
CC(C)CC#Cc1cnc2c(c1)C(=O)N([C@H](C)CO)C[C@@H](C)[C@H](CN(C)C(=O)Cc1ccccc1)O2	·	·	101*	·	12	·
O=C(Nc1ccc(N2CCOCC2)c(Cl)c1)c1cc2ccccc2o1	46	-46	-33	·	64*	-48
CCN1CCc2nc(NC(=O)c3ccccc3)sc2C1	1	36	1	·	-51	0
CCC1=[N+](CC(=O)c2ccc(C)cc2)CCn2c(C)ccc21	3	-17	·	12	·	-3
Cc1ccc(S(=O)(=O)Nc2ccc3c(c2)CC(=O)N([C@H](C)CO)C[C@@H](C)[C@H](CN(C)Cc2ccncc2)O3)cc1	·	·	9	·	-2	·
CCOC(=O)c1c(C)oc2c1c1c(c3ccccc32)OCN(CCCC(=O)O)C1	66	-4	-8	48*	51*	-55
O=C(O)CCC(=O)OCC1CCCCC1	-4	1	114*	0	-6	7
Cc1cc(NC(=O)C(=O)c2c(C)[nH]c3ccccc23)no1	13	6	-11	1	-1	-17
Cc1ccc(/C(N)=N/OC(=O)/C=C/c2ccccc2)cc1	20	-36	5	-1	50*	-20
CCS(=O)(=O)N1CCN(S(=O)(=O)c2ccc(F)cc2)CC1	·	-1	·	-2	-7	8
CCOC(=O)c1ccc(CC(=O)c2ccc(O)cc2O)o1	-50	51*	3	·	49*	49
CN1CCN(/N=C/c2ccc(Cl)c(Cl)c2)CC1	88*	-21	·	·	·	-82
SMILES	MITF act	LMP1 NFkB inh	C2C12 statin	Wnt act	esBAF inh	MITF TRPM1 inh
Cc1ccc(NC(=O)CC(NC(=O)c2ccccc2Cl)c2ccccc2)nc1 (stereo not drawn)	3	4	5	-4	-5	-4
Nc1nonc1-c1noc(COc2ccccc2Cl)n1	113*	-55	·	43*	·	-111
Cc1ccc(-n2ncc(C(=O)Nc3cc(Cl)cc(Cl)c3)c2C2CCNCC2)cc1C	-83	-11	-78	-8	-56	85*
CCCCN(CC)C(=O)CSc1cc(=O)n(C)c2ccccc12	·	10	-1	·	3	6
COc1ccccc1-c1nn(Cc2ccccc2)cc1/C=C/C(=O)O	1	0	-14	7	2	0
COC(=O)[C@@H](Cc1c[nH]c2ccccc12)NC(=O)c1ccc2c(c1)OCO2	67	-52	10	38*	68*	-67
Cc1cnc(C(=O)N(c2ccccc2)C(c2ccccc2)c2nc3ccccc3[nH]2)cn1 (stereo not drawn)	·	·	-2	-2	45*	·
Cc1cc(C)n(-c2nc(N(c3ccccc3)c3ccccc3)nc(-n3nc(C)cc3C)n2)n1	-72	16	-87	·	-23	71*
C=CCn1c(CNC(=O)c2ccccc2F)nnc1SCC(=O)NC(C)c1ccccc1 (stereo not drawn)	11	-3	·	-1	·	-11
CCn1c(/C=C/c2ccccc2)nc2ccccc21	5	-29	-77	·	-7	-4
O=C(Nc1ccccn1)c1sc2cc([N+](=O)[O-])ccc2c1Cl	·	-10	10	13	42*	-55
